# The sample as a whole holds a higher share of hits than the screen did.
# Dicer inh – inhibitors of Dicer pre-microRNA processing, primary screen, biochemical, cat-ELCCA, chemiluminescence. 47,000 tested, 6% active. Endoribonuclease Dicer (Homo sapiens), Q9UPY3. cat-ELCCA pre-miR-21 Dicer processing; stronger effect = higher value. z-score at 25 µM; in the data active = z-score above about 3, passing the limit was not always enough;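 also: higher signal means more uncleaved substrate so more Dicer inhibition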
# Hits are given with their value; - = inactive.
SMILES,Dicer inh
Cc1ccc(Sc2ccc(/C=C3/SC(=S)NC3=O)cc2[N+](=O)[O-])cc1,4.6
Cc1ccc(C(=O)CSc2nnc(-c3ccc4ccccc4c3)n2C)cc1,-
COc1cc2ccccc2cc1C(=O)Nc1nc2ccccc2s1,-
COCCOC(=O)C1=C(C)NC2=C(C(=O)CC(c3ccccc3)C2)C1c1ccccc1F (stereo not drawn),-
CN1C(=O)C(O)(CC(=O)c2ccc(Cl)cc2)c2ccccc21 (stereo not drawn),3.89
COc1ccc(C2C(C#N)=C(N)Oc3n[nH]c(-c4ccc5c(c4)OCO5)c32)c(OC)c1 (stereo not drawn),-
CCOC(=O)C1=C(Nc2ccc(OC(=O)Nc3ccccc3)cc2)C(=O)N(C(C)(C)C)C1,-
O/N=C(\c1ccccc1)C1CC2CCC1CC2 (stereo not drawn),-
O=c1[nH]c(=O)n(C2CCCO2)cc1F (stereo not drawn),-
Nc1c2cnc(N3CCCC3)nc2nc(=O)n1-c1ccc(Cl)cc1,-
O=C(Nc1ccccc1)OCCCc1nc2ccccc2s1,-
CCOC(=O)C1(C)C=C(Nc2ccc(OC)cc2)C(=O)N1c1ccc(OC)cc1 (stereo not drawn),-
CC1=C(C(=O)OCC(C)C)C(c2ccccc2)C2=C(CC(c3ccccc3)CC2=O)N1 (stereo not drawn),3.6
CCSc1nnc2c(n1)OC(c1ccc(O)c(OC)c1)Nc1ccccc1-2 (stereo not drawn),-
Oc1ccc(Cc2nc3ccccc3[nH]2)cc1,-
COc1cccc2c1OC(CCSC)N1N=C(c3cc(C)ccc3O)CC21 (stereo not drawn),-
Cc1c2c(=O)n(C)ncc2c(-c2ccccc2)n1CCSCc1c(Cl)cccc1Cl,-
COc1ccc(OC)c(-c2noc(CSc3nc4ccccc4[nH]3)n2)c1,-
O=S(=O)(c1ccc(-n2c(-c3ccncc3)n[nH]c2=S)cc1)N1CCCCC1,-
COc1ccc(C2Nc3ccccc3NC3=C2C(=O)CC(c2ccccc2)C3)c(OC)c1 (stereo not drawn),-
O=C1N(Cc2ccc(Cl)cc2)c2ccccc2C1(O)c1c[nH]c2ccccc12 (stereo not drawn),-
O=C(Nc1ccc(Cl)cc1)c1cnc(SCc2ccco2)cc1C(F)(F)F,-
CCOC(=O)/C(C#N)=C/c1csc([N+](=O)[O-])c1,3.07
Cc1ccc(-c2nnc3c4cnn(C)c4ncn23)cc1,-
Cc1ccc(-c2cc(O)cc3sc(=O)oc23)cc1C,6.6
SMILES,Dicer inh
O=C1C2C3c4ccccc4C(c4ccccc43)C2C(=O)N1CCO (stereo not drawn),4.6
COC(=O)c1cc2c(s1)-c1cc(Cl)ccc1S(=O)(=O)C2,-
COc1ccc(Nc2ncnc3ccccc23)cc1,-
CCC(C)NC(=O)c1nn2c(C(F)(F)F)cc(-c3cccs3)nc2c1Cl (stereo not drawn),-
COc1ccc(-c2nnc(SCc3cccc4ccccc34)o2)cc1,-
N#C/C(=C\c1ccc(Oc2ccccc2)nc1)S(=O)(=O)c1ccccc1,-
Cc1ccc(S(=O)(=O)NNC(=S)Nc2ccccc2)cc1,-
Cc1ccc2cc(-c3noc(-c4ccc(F)cc4)n3)c(=O)[nH]c2c1,-
Cc1ccc(S(=O)(=O)Nc2cc(-c3ccccc3)nn2C)cc1,-
Cc1nnc(SCCC(C)C)[nH]c1=O,-
N=C(N)SCc1cccc(Cl)c1,-
CCOC(=O)CSc1nc(-c2ccc(F)cc2)cc(C(F)(F)F)c1C#N,3.19
O=C(N/N=C/C=C/c1ccccc1)C(=O)Nc1ccc(F)cc1,-
Nc1c(C(=O)c2ccc(Cl)cc2)sc2nnc(-c3ccccc3)c(-c3ccccc3)c12,-
Cc1ccc(NC(=S)NC2CC3C=CC2C3)c(C)c1 (stereo not drawn),-
CNC(=S)NNC(=O)CC1Sc2ccccc2NC1=O (stereo not drawn),-
CCCn1c(NCc2ccccn2)nc2ccccc21,-
CSc1c(-c2cccs2)c(N)nn1S(=O)(=O)c1ccccc1,3.94
CC1=CS(=O)(=O)c2ccc(Cl)cc21,4.3
Cc1onc(-c2ccccc2)c1NC(=O)N1CCN(C2c3ccccc3-c3ccccc32)CC1,-
O=C(O)CSCC(=O)NCc1csc2ccc(Cl)cc12,-
CN(C)c1ccc(/C=C2/OC(=S)NC2=S)cc1,3.4
CC(=O)Nc1ccc([N+](=O)[O-])cc1Cl,-
CCCCCCn1c(NCc2cccs2)nc2ccccc21,-
Nc1cc(Cl)ccc1C(=O)N1CCSCC1,-
SMILES,Dicer inh
C=CCNC(=S)Nc1sc2c(c1C(=O)OCC)CCN(C(=O)OCC)C2,-
Cc1ccccc1-c1nc2sc3c(c2c(=O)o1)CCC3,-
COc1ccc(Nc2cccc(Cl)c2)c(C(=O)O)c1,-
C/C(N)=N/S(=O)(=O)c1c(C)c(C)c(C)c(C)c1C,-
Nc1ccc(-c2nc3c(Cl)c(N)ccc3[nH]2)cc1,3.41
Cc1onc(-c2ccccc2)c1-c1csc(Nc2ccc(Cl)cc2)n1,-
OCCNCc1ccc(OCc2cccs2)cc1,-
O=C(O)CCC(=O)Nc1ccc(C(=O)O)c(O)c1,6.1
Cc1ccc(C)n1-c1cc(C(=O)O)cc(C(=O)O)c1,10.8
CN1CCN(C(=O)CN(c2ccccc2)S(=O)(=O)N(C)C)CC1,-
Cn1c(=O)c2c(nc(NCCCn3ccnc3)n2Cc2cccc3ccccc23)n(C)c1=O,-
Cc1cccc(C)c1-n1[nH]nnc1=S,-
c1ccc(-c2noc(CSc3nnc(-c4ccco4)n3-c3ccccc3)n2)cc1,-
O=C(O)CSc1ccc2c3c(cccc13)C(=O)c1ccccc1-2,-
O=C(NC(=O)N1CCc2ccccc21)c1c(Cl)cccc1Cl,-
O=C(Nc1cccc(C(F)(F)F)c1)Oc1ccc(F)cc1Cl,-

# High-throughput results as filed in PubChem.
